Test results from ChEMBL document CHEMBL3988442, “University of Dundee, Small-Polar-MMV Screening Library” (2021).
For some of these results: Entries with a potency or affinity are not part of this list.

Key:
[1] = molecular target: T1, Methionyl-tRNA synthetase, putative (Leishmania donovani (strain BPK282A1)) (UniProt E9BF75); assay: Leishmania donovani Methionine tRNA synthetase (LdMetRS):v7. Dose response assay; assay type: functional; set-up: conc 80 nM, time 150 minutes
T1 sequence (whole entry): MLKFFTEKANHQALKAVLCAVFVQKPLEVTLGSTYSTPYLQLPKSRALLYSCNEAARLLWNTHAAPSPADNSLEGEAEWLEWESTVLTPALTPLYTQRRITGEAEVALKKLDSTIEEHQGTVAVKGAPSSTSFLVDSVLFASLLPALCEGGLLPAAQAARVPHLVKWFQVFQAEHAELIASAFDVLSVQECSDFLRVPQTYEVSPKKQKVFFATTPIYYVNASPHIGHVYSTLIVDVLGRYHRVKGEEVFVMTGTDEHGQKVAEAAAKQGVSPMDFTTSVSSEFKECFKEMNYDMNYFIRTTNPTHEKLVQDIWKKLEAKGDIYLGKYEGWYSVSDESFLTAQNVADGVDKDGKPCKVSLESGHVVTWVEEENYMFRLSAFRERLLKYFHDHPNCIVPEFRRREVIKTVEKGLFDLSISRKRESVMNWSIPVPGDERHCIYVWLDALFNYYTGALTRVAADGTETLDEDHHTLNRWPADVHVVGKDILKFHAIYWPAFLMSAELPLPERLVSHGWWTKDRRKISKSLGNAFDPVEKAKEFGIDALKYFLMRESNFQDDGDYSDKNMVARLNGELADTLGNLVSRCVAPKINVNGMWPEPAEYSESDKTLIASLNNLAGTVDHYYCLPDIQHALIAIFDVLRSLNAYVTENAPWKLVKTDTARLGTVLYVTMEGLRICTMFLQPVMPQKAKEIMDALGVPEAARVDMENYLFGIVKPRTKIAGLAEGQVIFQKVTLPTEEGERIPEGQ

[2] = molecular target: Protein translocase subunit SecA (Escherichia coli (strain K12)) (UniProt P10408); assay: Assay to Identify E. coli SecA ATPase Inhibitors; assay type: functional; set-up: scale not given: direction of the effect not stated beside the values; conditions: 30 µM
[3] = molecular target: T2, Ubiquitin-activating enzyme e1, putative (Leishmania donovani (strain BPK282A1)) (UniProt E9BSI1); assay: Leishmania donovani Ubiquitin Activating Enzyme (LdE1); assay type: functional; set-up: scale not given: direction of the effect not stated beside the values; conditions: 30 µM
T2 sequence (whole entry): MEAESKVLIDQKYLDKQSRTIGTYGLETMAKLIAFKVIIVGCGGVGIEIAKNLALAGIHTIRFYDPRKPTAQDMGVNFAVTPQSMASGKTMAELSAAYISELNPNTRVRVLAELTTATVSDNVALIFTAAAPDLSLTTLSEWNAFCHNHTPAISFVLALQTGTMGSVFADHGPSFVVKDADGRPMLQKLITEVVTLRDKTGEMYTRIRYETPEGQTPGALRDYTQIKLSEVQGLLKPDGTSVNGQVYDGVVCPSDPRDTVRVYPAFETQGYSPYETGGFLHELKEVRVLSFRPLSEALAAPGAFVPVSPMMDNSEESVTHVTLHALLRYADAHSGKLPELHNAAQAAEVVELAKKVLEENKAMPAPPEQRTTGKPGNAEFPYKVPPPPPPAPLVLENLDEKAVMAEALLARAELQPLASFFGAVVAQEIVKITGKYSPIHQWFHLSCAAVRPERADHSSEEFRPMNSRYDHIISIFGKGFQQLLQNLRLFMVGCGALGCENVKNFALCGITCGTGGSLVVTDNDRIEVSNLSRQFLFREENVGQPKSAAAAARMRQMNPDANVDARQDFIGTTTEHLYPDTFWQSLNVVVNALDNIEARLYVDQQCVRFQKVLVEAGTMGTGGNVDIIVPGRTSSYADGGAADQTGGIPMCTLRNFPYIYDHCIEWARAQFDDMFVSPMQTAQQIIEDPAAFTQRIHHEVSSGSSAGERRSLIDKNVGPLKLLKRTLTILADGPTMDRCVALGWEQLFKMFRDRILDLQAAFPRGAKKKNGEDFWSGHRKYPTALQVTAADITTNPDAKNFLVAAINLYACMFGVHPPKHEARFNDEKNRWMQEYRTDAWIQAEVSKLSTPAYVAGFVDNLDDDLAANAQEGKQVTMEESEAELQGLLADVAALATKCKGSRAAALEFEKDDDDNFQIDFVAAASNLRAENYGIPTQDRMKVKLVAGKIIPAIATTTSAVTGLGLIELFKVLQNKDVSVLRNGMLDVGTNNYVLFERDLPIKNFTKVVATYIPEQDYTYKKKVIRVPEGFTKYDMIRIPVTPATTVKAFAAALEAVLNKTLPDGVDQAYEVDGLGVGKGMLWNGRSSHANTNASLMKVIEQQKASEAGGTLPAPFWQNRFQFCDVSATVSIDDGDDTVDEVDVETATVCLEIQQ

[4] = molecular target: AMP-activated protein kinase, AMPK (Homo sapiens) (UniProt P54646+O43741+P54619+Q9UGJ0+Q9Y478+Q13131+Q9UGI9); assay: AMP-dependent Kinase enzyme assay. An in vitro enzyme assay that detects ADP turnover that is directly proportional to AMPK activity. This uses naive AMPK that is activated during the assay with MK-8722; assay type: functional; set-up: scale not given: direction of the effect not stated beside the values; conditions: 30 µM
[5] = molecular target: Sialic acid-binding Ig-like lectin 9 (Homo sapiens) (UniProt Q9Y336); assay: Hs-Siglec9 ALPHAscreen SOP 20170721; set-up: scale not given: direction of the effect not stated beside the values; conditions: 10 µM
[6] = test system: Trypanosoma cruzi; assay: Trypanosoma cruzi phosphomannomutase and mannose-1-phosphate guanylyltransferase assay; assay type: functional; set-up: scale not given: direction of the effect not stated beside the values; conditions: 10 µM
[7] = molecular target: T3, Arginase-2, mitochondrial (Homo sapiens) (UniProt P78540); assay: in vitro enzyme assay to detect the production of urea directly proportional to the activity of Arginase II; assay type: functional; set-up: scale not given: in the data most compounds retested in dose-response had high values; conditions: 33.3 µM
T3 sequence (whole entry): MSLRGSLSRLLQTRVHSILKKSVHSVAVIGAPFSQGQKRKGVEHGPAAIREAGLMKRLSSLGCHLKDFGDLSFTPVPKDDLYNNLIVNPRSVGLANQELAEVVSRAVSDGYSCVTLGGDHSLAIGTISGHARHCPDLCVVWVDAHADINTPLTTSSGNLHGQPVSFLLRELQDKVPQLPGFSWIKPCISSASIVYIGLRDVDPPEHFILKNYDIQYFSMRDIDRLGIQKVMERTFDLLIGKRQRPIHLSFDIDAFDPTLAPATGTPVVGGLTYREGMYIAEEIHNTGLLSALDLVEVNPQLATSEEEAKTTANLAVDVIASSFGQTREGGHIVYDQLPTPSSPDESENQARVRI

[8] = molecular target: T4, Proteasome subunit beta (Trypanosoma cruzi) (UniProt O96673); assay: Trypanosoma cruzi proteasome chymotrypsin-like activity (TcProtChymo) assay.; assay type: functional; set-up: scale not given: in the data most compounds retested in dose-response had high values; conditions: 9.37 µM
T4 sequence (whole entry): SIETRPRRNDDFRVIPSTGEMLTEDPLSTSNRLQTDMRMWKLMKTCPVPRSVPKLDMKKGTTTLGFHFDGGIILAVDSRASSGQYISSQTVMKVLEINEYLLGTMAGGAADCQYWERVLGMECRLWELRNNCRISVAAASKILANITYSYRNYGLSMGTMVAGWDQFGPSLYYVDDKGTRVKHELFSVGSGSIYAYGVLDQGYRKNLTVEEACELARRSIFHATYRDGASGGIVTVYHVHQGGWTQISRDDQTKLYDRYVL

[9] = organism: Homo sapiens; assay: To identify inhibition of the IFN signalling (Jak-Stat) pathway via expression of an eGFP reporter gene under the control of an IFN-stimulated response element (ISRE) containing MxA promoter.; assay type: functional; set-up: scale not given: direction of the effect not stated beside the values; conditions: 30 µM
[10] = molecular target: T5, Tyrosyl-tRNA synthetase, putative (Trypanosoma cruzi (strain CL Brener)) (UniProt Q4DSP6); assay: Trypanosoma cruzi tyrosyl tRNA synthetase (TcYRS) _High Tyrosine SOP; assay type: functional; set-up: scale not given: in the data most compounds retested in dose-response had high values; conditions: 30 µM
T5 sequence (whole entry): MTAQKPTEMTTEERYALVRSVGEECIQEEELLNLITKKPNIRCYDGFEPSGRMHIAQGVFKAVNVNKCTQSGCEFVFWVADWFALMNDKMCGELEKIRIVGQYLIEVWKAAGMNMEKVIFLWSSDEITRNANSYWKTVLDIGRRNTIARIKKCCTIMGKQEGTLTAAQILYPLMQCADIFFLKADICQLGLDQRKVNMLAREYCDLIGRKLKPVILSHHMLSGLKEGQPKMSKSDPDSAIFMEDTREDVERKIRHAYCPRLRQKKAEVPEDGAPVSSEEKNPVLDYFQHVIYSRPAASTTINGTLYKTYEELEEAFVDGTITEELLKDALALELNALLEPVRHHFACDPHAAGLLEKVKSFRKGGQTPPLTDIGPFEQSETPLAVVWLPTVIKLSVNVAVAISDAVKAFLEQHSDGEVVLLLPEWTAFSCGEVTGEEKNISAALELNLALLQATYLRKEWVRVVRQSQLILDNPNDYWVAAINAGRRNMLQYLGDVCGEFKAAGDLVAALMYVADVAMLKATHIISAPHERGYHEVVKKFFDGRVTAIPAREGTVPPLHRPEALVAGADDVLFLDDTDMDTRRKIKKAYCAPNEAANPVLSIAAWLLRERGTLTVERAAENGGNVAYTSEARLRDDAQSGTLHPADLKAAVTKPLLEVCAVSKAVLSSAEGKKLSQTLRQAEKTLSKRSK

[11] = molecular target: T5, Tyrosyl-tRNA synthetase, putative (Trypanosoma cruzi (strain CL Brener)); assay: Trypanosoma cruzi tyrosyl tRNA synthetase (TcYRS) SOP; assay type: functional; set-up: scale not given: direction of the effect not stated beside the values; conditions: 30 µM
[12] = molecular target: Chromo domain-containing protein 1 (Saccharomyces cerevisiae (strain ATCC 204508 / S288c) (Baker's yeast)) (UniProt P32657); assay: ScCHD-1 Enzyme Inhibition Assay; assay type: functional; set-up: scale not given: in the data most compounds retested in dose-response had high values; conditions: 30 µM
Sequence of Chromo domain-containing protein 1 (Saccharomyces cerevisiae (strain ATCC 204508 / S288c) (Baker's yeast)) (P32657 whole entry, the tested form may be a part): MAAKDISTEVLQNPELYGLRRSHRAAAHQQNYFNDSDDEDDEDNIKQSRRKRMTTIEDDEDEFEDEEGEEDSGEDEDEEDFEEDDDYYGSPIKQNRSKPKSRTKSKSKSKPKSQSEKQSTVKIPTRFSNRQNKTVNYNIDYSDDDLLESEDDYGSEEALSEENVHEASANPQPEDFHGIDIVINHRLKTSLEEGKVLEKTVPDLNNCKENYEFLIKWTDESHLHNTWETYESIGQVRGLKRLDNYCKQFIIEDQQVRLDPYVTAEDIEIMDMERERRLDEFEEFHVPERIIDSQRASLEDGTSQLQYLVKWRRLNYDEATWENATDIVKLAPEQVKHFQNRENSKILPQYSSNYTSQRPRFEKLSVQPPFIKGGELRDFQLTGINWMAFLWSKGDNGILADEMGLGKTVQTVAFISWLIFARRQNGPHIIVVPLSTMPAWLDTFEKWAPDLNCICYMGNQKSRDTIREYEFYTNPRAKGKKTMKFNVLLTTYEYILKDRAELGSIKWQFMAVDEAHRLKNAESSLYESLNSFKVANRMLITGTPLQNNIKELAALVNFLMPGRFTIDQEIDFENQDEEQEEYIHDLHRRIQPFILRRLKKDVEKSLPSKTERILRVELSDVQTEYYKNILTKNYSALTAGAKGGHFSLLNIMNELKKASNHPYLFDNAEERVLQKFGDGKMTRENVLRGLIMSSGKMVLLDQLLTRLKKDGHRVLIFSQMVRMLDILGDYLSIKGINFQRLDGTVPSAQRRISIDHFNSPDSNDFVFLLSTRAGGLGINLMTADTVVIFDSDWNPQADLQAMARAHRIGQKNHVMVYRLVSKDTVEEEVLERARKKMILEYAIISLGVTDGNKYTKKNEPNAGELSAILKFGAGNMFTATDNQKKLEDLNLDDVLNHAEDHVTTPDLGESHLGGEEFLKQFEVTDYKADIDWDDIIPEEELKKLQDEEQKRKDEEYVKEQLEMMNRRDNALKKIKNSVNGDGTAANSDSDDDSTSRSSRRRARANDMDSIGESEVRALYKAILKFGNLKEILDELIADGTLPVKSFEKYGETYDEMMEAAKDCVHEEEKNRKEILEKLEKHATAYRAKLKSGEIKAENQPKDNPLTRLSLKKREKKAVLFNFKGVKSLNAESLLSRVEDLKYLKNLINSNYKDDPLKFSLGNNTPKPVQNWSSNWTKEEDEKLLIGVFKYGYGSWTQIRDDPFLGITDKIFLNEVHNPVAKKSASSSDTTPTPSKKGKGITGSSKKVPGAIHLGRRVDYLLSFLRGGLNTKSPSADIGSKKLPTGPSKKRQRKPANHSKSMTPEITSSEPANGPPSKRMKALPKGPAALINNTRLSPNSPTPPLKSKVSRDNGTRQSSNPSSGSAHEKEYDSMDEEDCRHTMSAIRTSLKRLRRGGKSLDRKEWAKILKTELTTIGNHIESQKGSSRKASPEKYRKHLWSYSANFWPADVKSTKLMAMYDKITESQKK

Sequence of Protein translocase subunit SecA (Escherichia coli (strain K12)) (P10408 whole entry): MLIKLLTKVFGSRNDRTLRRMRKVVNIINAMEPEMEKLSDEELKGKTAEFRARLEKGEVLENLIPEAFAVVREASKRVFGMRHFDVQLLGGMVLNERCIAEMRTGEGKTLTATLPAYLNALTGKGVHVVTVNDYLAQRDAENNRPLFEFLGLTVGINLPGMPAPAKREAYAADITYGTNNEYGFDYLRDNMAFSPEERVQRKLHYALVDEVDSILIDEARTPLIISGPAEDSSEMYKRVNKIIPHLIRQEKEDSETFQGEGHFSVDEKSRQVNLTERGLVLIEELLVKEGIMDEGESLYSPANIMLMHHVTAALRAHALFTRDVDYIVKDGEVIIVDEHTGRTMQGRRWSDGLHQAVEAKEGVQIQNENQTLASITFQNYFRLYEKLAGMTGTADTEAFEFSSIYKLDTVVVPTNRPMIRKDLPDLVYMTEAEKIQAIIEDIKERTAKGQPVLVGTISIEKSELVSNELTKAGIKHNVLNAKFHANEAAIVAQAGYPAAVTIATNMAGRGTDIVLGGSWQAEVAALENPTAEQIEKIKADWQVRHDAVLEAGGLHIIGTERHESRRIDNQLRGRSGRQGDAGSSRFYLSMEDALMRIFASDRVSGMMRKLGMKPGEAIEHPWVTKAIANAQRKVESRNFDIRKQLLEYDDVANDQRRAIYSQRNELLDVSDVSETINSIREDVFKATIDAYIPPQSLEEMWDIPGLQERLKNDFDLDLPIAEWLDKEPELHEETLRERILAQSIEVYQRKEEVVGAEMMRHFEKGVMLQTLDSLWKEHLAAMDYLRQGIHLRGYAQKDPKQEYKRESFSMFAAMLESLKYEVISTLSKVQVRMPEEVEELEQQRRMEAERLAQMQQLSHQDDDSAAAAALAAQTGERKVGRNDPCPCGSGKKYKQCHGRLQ
Sequence of Sialic acid-binding Ig-like lectin 9 (Homo sapiens) (Q9Y336 whole entry): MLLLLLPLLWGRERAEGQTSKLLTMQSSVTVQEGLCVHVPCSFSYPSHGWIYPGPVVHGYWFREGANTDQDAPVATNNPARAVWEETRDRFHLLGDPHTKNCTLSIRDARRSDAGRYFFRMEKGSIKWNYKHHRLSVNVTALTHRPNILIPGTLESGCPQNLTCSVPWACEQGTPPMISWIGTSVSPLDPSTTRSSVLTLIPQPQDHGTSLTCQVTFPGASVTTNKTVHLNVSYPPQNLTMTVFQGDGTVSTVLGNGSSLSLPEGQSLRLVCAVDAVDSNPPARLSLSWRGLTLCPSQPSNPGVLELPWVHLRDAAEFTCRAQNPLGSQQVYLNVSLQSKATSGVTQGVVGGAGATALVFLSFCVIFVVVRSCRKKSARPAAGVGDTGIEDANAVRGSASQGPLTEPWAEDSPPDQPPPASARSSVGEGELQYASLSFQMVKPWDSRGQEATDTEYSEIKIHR

Q: For `Cc1nn(C)c(C)c1CCn1cncc1-c1ccc2c(c1)CC(C)N2C` (configuration not stated), which PXC50 ([1]; BOTTOM 5.604710013, HILLSLOPE 1.073782549, MAX_EFFECT 50.43327556, TOP 78.0664514) is on record?
A: 4.19

Q: And the PXC50 ([1]; MAX_EFFECT 34.22818792)?
A: < 4

Q: What about the PXC50 ([1]; MAX_EFFECT 37.5) of the same compound?
A: < 4

Q: What about the PXC50 ([1]; MAX_EFFECT 42.63038549) of the same compound?
A: < 4

Q: What about the PXC50 ([1]; MAX_EFFECT 45.23364486) of the same compound?
A: < 4

Q: `Cc1nc2cc(=O)[nH]n2c(C)c1CC(=O)Nc1ccc2ccccc2n1` was tested. Which PXC50 ([1]; BOTTOM 1.14070889, HILLSLOPE 1.278083227, MAX_EFFECT 56.52173913, TOP 100.0) did it give?
A: 4.1

Q: What about the PXC50 ([1]; MAX_EFFECT 23.76395534) of the same compound?
A: < 4

Q: And the PXC50 ([1]; MAX_EFFECT 26.29558541)?
A: < 4

Q: And the PXC50 ([1]; MAX_EFFECT 33.33333333)?
A: < 4

Q: And the PXC50 ([1]; MAX_EFFECT 45.21452145)?
A: < 4

Q: What about the Percent Effect [2] of the same compound?
A: -3.58%

Q: And the Percent Effect [3]?
A: 5.26%

Q: And the Percent Effect [4]?
A: -24.7%

Q: And the Percent Effect [5]?
A: 6.53%

Q: And the Percent Effect [6]?
A: 0.564%

Q: What about the Percent Effect [7] of the same compound?
A: -6.51%

Q: And the Percent Effect [8]?
A: -1.34%

Q: What about the Percent Effect [9] of the same compound?
A: -15.5%

Q: And the Percent Effect [10]?
A: 16.2%

Q: What about the Percent Effect [11] of the same compound?
A: 12.2%

Q: What about the Percent Effect [12] of the same compound?
A: -1.37%

Q: For `Cc1cccnc1NC(=O)NCc1ccc(N2CCNC(=O)C2)cc1`, which PXC50 ([1]; BOTTOM 2.91901785, HILLSLOPE 1.51189845, MAX_EFFECT 82.83828383, TOP 100.0) is on record?
A: 4.39

Q: What about the PXC50 ([1]; BOTTOM 3.848291916, HILLSLOPE 1.411514836, MAX_EFFECT 84.7826087, TOP 100.0) of the same compound?
A: 4.45

Q: What about the PXC50 ([1]; BOTTOM 5.032769966, HILLSLOPE 1.524648586, MAX_EFFECT 89.96415771, TOP 100.0) of the same compound?
A: 4.48

Q: What about the PXC50 ([1]; MAX_EFFECT 2.073365231) of the same compound?
A: < 4

Q: And the PXC50 ([1]; MAX_EFFECT 2.495201536)?
A: < 4

Q: What about the Percent Effect [2] of the same compound?
A: -3.51%

Q: What about the Percent Effect [3] of the same compound?
A: 15.6%

Q: What about the Percent Effect [4] of the same compound?
A: 9.04%

Q: What about the Percent Effect [5] of the same compound?
A: 11.4%

Q: What about the Percent Effect [6] of the same compound?
A: 1.5%

Q: What about the Percent Effect [7] of the same compound?
A: -2.13%

Q: What about the Percent Effect [8] of the same compound?
A: 8.78%

Q: What about the Percent Effect [9] of the same compound?
A: 5.74%

Q: And the Percent Effect [10]?
A: 41.8%

Q: What about the Percent Effect [11] of the same compound?
A: 34.1%

Q: And the Percent Effect [12]?
A: -8.16%
